TGFb SMAD3 inh: blocks TGF-b signaling. HepG2 CAGA-GFP TGF-b/SMAD3 reporter, GFP fluorescence, 18 h; TGF-beta stimulated, 500 pg/mL final. actives 1.2% (n = 410,000). Potency, µM (top dose mostly 46.1 µM), for the others: at the top dose activity, negative = inhibition, most hits filed as inhibitors; also: potency is read from the fitted curve at half-maximal effect; % is scaled to controls: 0 for no effect and ±100 for the full control effect; nearly all actives have a fitted effect of over 65% in size
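HEPG2 CAGA-GFP reporter cells (1000/well, DMEM with 1% FBS) received compounds, then recombinant TGF-beta at 500 pg/mL final for 18 hours at 37 degrees C. Per-cell GFP summed per well was normalised to unstimulated and stimulated DMSO controls before curve fitting.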
TDP1 cell noCPT: qHTS for Inhibitors of human tyrosyl-DNA phosphodiesterase 1 (TDP1): qHTS in cells in absence of CPT; actives 15% (n = 420,000); AID 686978, 2013; DT40 Tdp1-/- hTDP1 cells, no CPT, ATP luminescence, 48 h; Potency, µM (top dose mostly 46.2 µM), inactives show top-dose activity change, negative = growth inhibition, actives largely listed as inhibitors; also: potency is read from the fitted curve at half-maximal effect; % is scaled to controls: 0 for no effect and ±100 for the full control effect; nearly all actives have a fitted effect of over 55% in size
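Cells were dispensed at 400 per well, compounds added by pin tool, plates incubated ≥48 hr at 37 °C, then CellTiter-Glo added for 30 min at room temperature before luminescence reading. Line: DT40 Tdp1-/- complemented with hTDP1; camptothecin omitted.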
TDP1 cell CPT: growth inhibition of DT40 Tdp1-/-;hTDP1 cells with camptothecin (screen for TDP1 inhibitors); chicken DT40 Tdp1-/-;hTDP1 cells + 20 nM CPT, ATP luminescence, 48 h; Potency, µM (doses to about 46.2 µM), for inactives: at the highest dose activity change, negative = growth inhibition, most hits filed as inhibitors; actives 12% (n = 420,000); also: potency is read from the fitted curve at half-maximal effect; % is scaled to controls: 0 for no effect and ±100 for the full control effect; nearly all actives have a fitted effect of over 55% in size
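Chicken DT40 Tdp1-/- cells stably complemented with human TDP1 were seeded at 400 cells/well in medium containing 20 nM camptothecin, exposed to pin-transferred compounds, and grown at 37 °C for at least 48 hr. Viability was read as ATP luminescence.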
HepG2 tox: counter-screen for TGF-b inhibitors: cytotoxicity in HepG2 cells | HepG2 CAGA-GFP viability, ATP luminescence, 18 h | Potency, µM (series often up to 46.1 µM), for inactives: at the highest dose activity change, negative = cytotoxicity, hits mostly cytotoxic | actives 0.76% (n = 410,000) | AID 588856; also: potency is read from the fitted curve at half-maximal effect
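CellTiter-Glo luminescence gave cytotoxicity after 18 hours at 37 degrees C. The cells were HepG2 CAGA-GFP in 1% FBS DMEM, stimulated with 500 pg/mL TGF-beta after compound addition. %Activity was normalised to no-cell wells (complete cell-killing) and DMSO (no toxicity), and curves were fitted and classified.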
IL1B secr inh: blocks inflammasome-driven IL-1 beta release. THP-1 LPS/ATP IL-1B secretion, AlphaLISA, 16 h; stronger effect = lower value. activity change, % at 57.5 µM. actives 4.7% (n = 360,000). AID 743279; in the data active = activity change below about -50%; inconclusive = mostly about -30% to -49%; also: % is scaled to controls: 0 for no effect and ±100 for the full control effect
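Secreted IL-1B measured by AlphaLISA bead assay after 16 h compound exposure of THP-1 cells; compounds (final up to 57.5 uM) added 1 h before LPS (250 ng/mL) and ATP (1.25 mM) stimulation; lower signal means less secretion.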
TDP1 block: blocks human tyrosyl-DNA phosphodiesterase 1; recombinant TDP1, AlphaScreen DNA substrate cleavage; Potency, µM (titrated, usually from 130 µM), for inactives: top-dose activity change, negative = inhibition, hits mostly inhibitors; Q9NUW8; actives 0.28% (n = 350,000); also: potency is read from the fitted curve at half-maximal effect; % is scaled to controls: 0 for no effect and ±100 for the full control effect; nearly all actives have a fitted effect of over 40% in size
Target sequence (Q9NUW8 whole entry, looked up): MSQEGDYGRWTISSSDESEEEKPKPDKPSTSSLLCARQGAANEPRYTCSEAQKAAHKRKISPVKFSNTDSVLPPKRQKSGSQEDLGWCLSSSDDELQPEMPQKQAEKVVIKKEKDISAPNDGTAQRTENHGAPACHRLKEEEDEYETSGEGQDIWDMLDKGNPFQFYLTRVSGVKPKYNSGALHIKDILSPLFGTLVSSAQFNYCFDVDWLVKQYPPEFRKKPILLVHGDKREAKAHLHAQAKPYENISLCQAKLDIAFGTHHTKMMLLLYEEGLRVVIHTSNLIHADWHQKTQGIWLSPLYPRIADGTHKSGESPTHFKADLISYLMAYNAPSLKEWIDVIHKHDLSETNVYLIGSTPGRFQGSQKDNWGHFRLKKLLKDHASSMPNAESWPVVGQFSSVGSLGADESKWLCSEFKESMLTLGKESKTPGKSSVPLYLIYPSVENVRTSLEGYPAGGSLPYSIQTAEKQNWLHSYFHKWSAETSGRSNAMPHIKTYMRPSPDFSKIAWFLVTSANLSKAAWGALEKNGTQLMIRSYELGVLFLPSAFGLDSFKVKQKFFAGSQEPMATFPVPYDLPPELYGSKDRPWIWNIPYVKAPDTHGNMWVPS
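Recombinant human Tdp1 (E. coli-expressed, 1 nM final) preincubated with compounds 15 min at room temperature, then 5'-biotin/3'-phosphotyrosine-FITC DNA substrate (15 nM final) added for 5 min. AlphaScreen beads (10 ug/ml final) added 10 min; cleavage lowers signal.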
Numbers without * were called inactive; i = inactive; ? = inconclusive; nt = not tested or not shown; [ ] = another dose, or the depositor's remark. Rows were chosen to be rich in hits. Some 18% of all compounds tested hit in one or more screens of this group. Unless noted, calls follow the shape of the dose curve; as a rule, active = well fitted curve in the direction sought with a large enough effect; inconclusive = small, poorly fitted or top-dose-only effect, or another doubt; inactive = no such curve, though single readings can be large; an effect the other way counts as inactive or inconclusive.

SMILES	TGFb SMAD3 inh	TDP1 cell noCPT	TDP1 cell CPT	HepG2 tox	IL1B secr inh	TDP1 block
Cn1cc(CN2CCCC(C(=O)c3nccn3C)C2)c(-c2cccc(Cl)c2)n1 (configuration not stated)	-21.6%	?	22.0%	-23.3%	5.5	5.4%
CCOC(=O)c1[nH]c2ccc(Br)cc2c1NC(=O)CCN1CCC(C)CC1	-11.3%	18.4µM*	?	-28.6%	-14.7	7.6%
CCOc1cc(C2NN=C(c3ccc(C)cc3)S2)ccc1O (configuration not stated)	3.1%	5.17µM*	6.51µM*	-13.0%	-4.9	5.1%
N#Cc1cccc(NC(=O)N2CC[C@@]3(CCCN(C(=O)c4cccc(F)c4)C3)C2)c1	nt	20.6µM*	-24.7%	nt	nt	nt
Cc1ccc(NC(=O)Cn2c(=O)oc3cc(S(=O)(=O)N4CCCC4)ccc32)cc1F	-1.3%	-20.2%	-20.7%	-4.8%	nt	0.0%
COC(=O)[C@]12CCCCC=C1N(Cc1ccc3c(c1)OCO3)C(=O)[C@H](CC(=O)N1CCN(C(=O)c3ccco3)CC1)C2	nt	?	?	nt	-55.9*	nt
Cc1ccc(-c2cnc3c(c2)C(=O)N([C@H](C)CO)C[C@H](C)[C@@H](CN(C)Cc2ccccc2F)O3)cc1	-2.3%	?	?	-33.2%	-25.1	nt
O=c1[nH]c(COc2ccc(Cl)cc2Cl)nc2ccccc12	-0.5%	3.8%	-15.1%	-12.1%	-12.7	1.1%
Cc1ccc(CNC(=S)Nc2ccc3c(c2)c(=O)n(C)n3Cc2cccc(C(F)(F)F)c2)cc1	-19.5%	14.6µM*	25.9µM*	-25.0%	-17.9	nt
CCN(CC(=O)Nc1ccc2c(c1)OCCO2)c1nc(-c2cccnc2)nc2ccccc12	-1.2%	23.1µM*	?	-15.5%	-29.6	8.2%
CC1=C(c2ccc(C)c(C)c2)S(=O)(=O)N=C1N1CCC(C(=O)NCc2ccccc2C)CC1	-2.4%	-20.9%	-6.1%	-17.9%	nt	0.6%
Cc1ccccc1Nc1nc(-c2cccnc2)nc2ccccc12	0.6%	20.6µM*	?	-12.3%	-13.6	nt
N#CCCn1cc(C(=O)O)c(-c2cc3ccccc3o2)n1	-7.9%	4.1%	0.4%	1.7%	8.2	nt
COc1ccccc1C(=O)Nc1cccc(NC(=O)c2ccccc2C)c1	-0.5%	?	?	-6.2%	-70.0*	nt
Cc1cccc(N2CCN(C(=O)CSCc3ccc(F)cc3)CC2)c1C	-28.6%	?	?	-33.5%	nt	5.2%
COC(=O)C1=C(C(=O)OC)[C@@H]2N(C)c3ccc(OC)cc3[C@@]23C[C@@H](C(=O)OC)N(C(=O)c2cc(C)oc2C)C3=N1	-8.1%	?	23.1µM*	-19.2%	18.7	8.3%[12.3 µM]
COc1ccccc1OCC(=O)N/N=C1/SCC(=O)N1Cc1ccccc1	0.0%	-12.0%	-18.8%	-1.8%	0.0	1.0%
C[C@H](CO)N1C[C@H](C)[C@H](CN(C)S(=O)(=O)c2ccc(C#N)cc2)OCc2cnnn2CCCC1=O	3.9%	-19.1%	0.2%	0.5%	-4.8	nt
C#CCSc1nncn1C(=O)/C=C/c1ccccc1	4.4%	?	13µM*	2.9%	-80.7*	2.0%
Cn1ncc2c(Nc3cccc(C#N)c3)ncnc21	-2.3%	?	?	1.4%	nt	7.8%
NC(=O)c1cc([N+](=O)[O-])ccc1NCc1ccc(O)cc1	?	?	?	-16.2%	-22.3	0.2%
C[C@@H]1C[C@H]2[C@@H]3CCC4=CC(=O)C=C[C@]4(C)[C@@]3(F)[C@@H](O)C[C@]2(C)[C@@]1(O)C(=O)COC(=O)c1cccc(S(=O)(=O)O)c1	nt	-14.9%	-2.2%	nt	nt	nt
COc1ccc(NC(=O)C2Cc3c(-c4ccccc4Oc4ccccc4)ccnc3O2)cc1 (configuration not stated)	-14.9%	?	?	-0.1%	?	nt
Cc1cccc(OCCCSc2nc3ccc(C)cc3[nH]2)c1	?	?	?	-21.9%	-72.2*	5.6%
Cc1ccc(NC(=S)NCCc2ccccc2)nc1	-23.0%	5.8µM*	?	-17.9%	38.8	5.5%
SMILES	TGFb SMAD3 inh	TDP1 cell noCPT	TDP1 cell CPT	HepG2 tox	IL1B secr inh	TDP1 block
CCOC(=O)N1CCC(N2C(=O)c3ccccc3C2Nc2cc(OC)c(OC)c(OC)c2)CC1 (configuration not stated)	3.9%	?	?	-22.9%	-19.0	0.0%
CCCOc1ncnc2c1[nH]c1ccc(C)cc12	-26.7%	9.2µM*	?	-18.5%	-13.8	0.0%
CC(C)CC(NC(=O)CC12CC3CC(CC(C3)C1)C2)C(=O)NC1=NCCS1 (configuration not stated)	-20.2%	25.9µM*	?	-21.8%	-3.8	0.0%
C=CCn1c(C)cc(C(=O)COC(=O)c2ccc3c(c2)NC(=O)CS3)c1C	0.0%	16.4µM*	?	10.0%	?	5.6%
CCOc1ccc2nc(S(=O)(=O)NC(=O)C3(C)CCN3C(=O)c3c(C)noc3C)sc2c1 (configuration not stated)	-3.6%	-9.2%	-0.9%	-3.0%	16.6	nt
CCC/C=C/c1ccc(CN2C(CC(C)C)C(=O)N(Cc3cn(CCC4OCCCO4)nn3)CCS2(=O)=O)cc1 (configuration not stated)	12.6µM*	23.1µM*	?	15.8µM*	?	nt
CCOc1ccc(C2=C/C(=C/c3cccnc3)C(=O)O2)cc1	0.4%	?	?	-1.3%	3.3	-3.2%
COc1ccc(S(=O)(=O)NCC(c2cccs2)N2CCc3ccccc3C2)cc1 (configuration not stated)	-28.9%	?	-25.3%	4.2%	-3.2	nt
CCOC(=O)c1ccc(S(=O)(=O)N2CCN(C(=O)CSc3nc4ccccc4o3)CC2)cc1	?	11.6µM*	11.6µM*	-1.9%	0.0	0.0%
COc1ccc(/C=C/C(=O)c2ccncc2)c2ccccc12	0.0%	16.4µM*	23.1µM*	-106.2%	-29.4	5.4%
N#CC1(N2CCN(C(=O)c3ccccc3)CC2)CCCCC1	1.7%	7.0%	3.8%	0.0%	-4.4	-3.1%
Cc1cc(N2CCC(C(=O)NCCC(C)C)CC2)n2nc(C)c(-c3ccc(Cl)cc3)c2n1	-9.5%	-17.3%	2.8%	-0.1%	nt	-1.2%
O=C(CC1(CC2=NS(=O)(=O)c3ccccc3N2)CCCC1)NCCc1ccccc1	-3.8%	?	14.6µM*	-25.9%	-12.1	nt
O=C(c1c(F)cccc1F)N1CCN=C1SCc1ccccc1	4.9%	-28.2%	?	-4.0%	-15.0	nt
